In PubChem BioAssay AID1347076 (National Center for Advancing Translational Sciences (NCATS), 2019):
In all, about 400,000 compounds went through this assay and about 13,000 (3.2%) were called active. Roughly 18% stayed inconclusive and do not appear here. Calls follow the shape of the dose curve; as a rule, active = well fitted cell-killing curve with a large enough effect; inconclusive = small, poorly fitted or top-dose-only effect, or effect the other way; inactive = flat fitted curve, though single readings scatter. What follows is part of a selection rich in actives, with near analogues and random picks from the rest.

Experiment: qHTS assay for MDR1-selective chemotherapeutics: Primary screen using the drug-selected MDR subline cells KB-V1; also: nearly all actives have a fitted effect of over 60% in size
Settings: KB-V1 MDR cells viability, CellTiter-Glo, 72 h; series mostly up to 46.1 µM; activity change, negative = cytotoxicity: at the top concentration
Method in brief: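 Potencies derive from concentration-effect curves fitted to normalized luminescence (CellTiter-Glo) of KB-V1 cells treated for 72 h at 37 degrees C in phenol-red-free DMEM containing 10% FBS.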
% is scaled to controls: 0 for no effect and ±100 for the full control effect; potency is read from the fitted curve at half-maximal effect.

Row | Structure (SMILES) | activity change, negative = cytotoxicity | Potency
1 | Cc1cc(Br)cn2c(Cc3ccsc3)c(-c3ccc(C#N)cc3)nc12 | 2.33% (inactive) | –
2 | CCn1c2c(c(=O)n3ncc(C(=O)N4CCN(c5ccccc5)CC4)c13)CN(Cc1ccc(OC)cc1)CC2 | -27.7% (inactive) | –
3 | COc1ccc(NC(=O)C[C@H]2C(=O)N(CCc3ccccc3)C[C@@H]2C)cc1 | -28.9% (inactive) | –
4 | COc1ccc(CN2C(=O)C(CC(=O)NCCN3CCOCC3)CC(C(=O)N(C(C)C)C(C)C)=C2C)cc1 (stereo unspecified) | -19.7% (inactive) | –
5 | CN(C)c1ccc(/C=N\Nc2ccc([N+](=O)[O-])cc2[N+](=O)[O-])cc1Cl | -16.2% (inactive) | –
6 | CN1CCN(S(=O)(=O)c2ccc(NC(=O)c3ccco3)cc2)CC1 | 12.3% (inactive) | –
7 | O=C(NNC1=NCCC1)c1cccc(S(=O)(=O)N2CCCCC2)c1 | 0.111% (inactive) | –
8 | O=C(O)C1=C(C(=O)O)C2CCC1C2 | 1.59% (inactive) | –
9 | COc1cc2nnn(-c3ccncc3)c2cc1OC | -1.5% (inactive) | –
10 | O=C(NCCCN1CCOCC1)c1cc2c(s1)CCC2 | 13.1% (inactive) | –
11 | c1cc(-c2nn[nH]n2)ccc1CN1CCCCC1 | -12.7% (inactive) | –
12 | Cc1ccc(C(=O)OCc2nc(N)nc(Nc3ccccc3C)n2)cc1 | 10.4% (inactive) | –
13 | CCOC(=O)C1C(=O)NC(N2CCN(c3ccccc3)CC2)=NC1c1ccco1 (stereo unspecified) | 6.85% (inactive) | –
14 | CCC(=O)N(CCc1ccccc1)Cc1cc2cc(C)ccc2[nH]c1=O | 7.33% (inactive) | –
15 | COc1cccc(N2CCN(C(=O)CCCCCn3c(=O)[nH]c4ccccc4c3=O)CC2)c1 | 1.41% (inactive) | –
16 | O=C(/C=C/c1ccccc1)N/C(=C/c1ccccc1)C(=O)Nc1ccccc1O | – | 23.1 µM (active)
17 | CCOC(=O)C1CCN(C(=O)Nc2ccc(C)c(Cl)c2)CC1 | -17.6% (inactive) | –
18 | CN(C(=O)COc1ncnc2c1cnn2-c1ccccc1)C1CCCCC1 | – | 9.2 µM (active)
19 | O=C(CSc1nc(C2CC2)nc2ccccc12)Nc1ccc2c(c1)OCCO2 | – | 14.6 µM (active)
20 | Cc1ccc(S(=O)(=O)N(c2cccc(C)c2)C2CCS(=O)(=O)C2)cc1 (stereo unspecified) | – | 16.4 µM (active)
21 | OC[C@@H]1CN(Cc2ccc(Cl)cc2)C[C@H](n2cnc3c(NCc4ccncc4)ncnc32)O1 | 7.29% (inactive) | –

Row | Structure (SMILES) | activity change, negative = cytotoxicity | Potency
22 | Oc1c(C(c2ccccn2)N2CCOCC2)ccc2cccnc12 (stereo unspecified) | -27.6% (inactive) | –
23 | CC(=O)c1c(C)[nH]c(C(=O)COC(=O)c2cccc(S(=O)(=O)N(C)c3ccccc3)c2)c1C | – | 11.6 µM (active)
24 | CC(=O)Nc1cc(-c2ccc(N3CCN(C)CC3)cc2)cn2c(-c3cccc(C(=O)N(C)C)c3)cnc12 | 6.38% (inactive) | –
25 | COc1ccc(Br)cc1CN1CCN(C(=O)c2cccc(OC)c2OC)CC1 | -7.38% (inactive) | –
26 | Cc1ccc2nc(COc3cccc(NC(=O)c4cccc(Cl)c4)c3)cc(=O)n2c1 | -2.75% (inactive) | –
27 | O=C(c1ccc(S(=O)(=O)NCc2ccco2)cc1)N1CCN(c2ccccc2)CC1 | -12.4% (inactive) | –
28 | COc1ccc(C2CC(c3cccc(OC)c3)=NN2c2ccc(S(N)(=O)=O)cc2)cc1 (stereo unspecified) | 10.7% (inactive) | –
29 | Cn1c(=N)n(CC(O)c2cccs2)c2ccccc21 (stereo unspecified) | 4.57% (inactive) | –
30 | CC(C)C[C@H]1CNC(=O)C(=O)N1C[C@H]1CCCN1C[C@H](Cc1ccc(O)cc1)N1C[C@H](CC(C)C)N(CC2CCCCCC2)C(=O)C1=O | 2.62% (inactive) | –
31 | Cc1ccccc1C1=NC(C(F)(F)F)(C(F)(F)F)c2c(n(-c3ccc(F)cc3)c(=O)[nH]c2=O)N1 | – | 14.6 µM (active)
32 | COc1ccc(OC)c(NC(=O)CN(C)CCOc2ccc(Br)cc2)c1 | -8.21% (inactive) | –
33 | N#Cc1ccc[n+](CC(=O)c2ccc(O)c(O)c2)c1 | 10.8% (inactive) | –
34 | COc1cc(/C=N/NC(=O)c2ccoc2C)ccc1OCCN1CCCCC1 | 22.5% (inactive) | –
35 | O=C(NCc1ccccc1Cl)C1=Cc2cc(Br)ccc2OC1 | -7.05% (inactive) | –
36 | Cc1nnc(OCC(=O)NCCC2=CCCCC2)c2ccccc12 | 3.11% (inactive) | –
37 | O=C1CCCC2=C1[C@@]1(CCC(c3ccccc3)C1)N=C(Nc1nc3ccccc3o1)N2 (stereo partly specified) | -23.4% (inactive) | –
38 | O=C1c2cccc(OCC(=O)N3N=C(c4cccs4)CC3c3ccc(F)cc3)c2CCN1Cc1ccccc1 (stereo unspecified) | – | 1.64 µM (active)
39 | Cc1ccc(-c2nc(=N)sn2Cc2ccccc2)cc1 | -15.3% (inactive) | –
40 | N#Cc1nc(NCc2ccc(Cl)c(Cl)c2)c2ncn(CCCO)c2n1 | -9.95% (inactive) | –
41 | COc1ccc(C(=O)C(C)OC(=O)c2cccc(S(=O)(=O)Nc3c(C)n(C)n(-c4ccccc4)c3=O)c2)cc1 (stereo unspecified) | 0% (inactive) | –
42 | COc1ccc(-c2ccc(C(=O)NCCN3CCOCC3)c3occc23)c(C)c1 | 0% (inactive) | –

Row | Structure (SMILES) | activity change, negative = cytotoxicity | Potency
43 | C[C@H]1Cn2cnc(C(=O)N[C@H](C)c3ccccc3)c2C(=O)N1 | -24.1% (inactive) | –
44 | CCOC(=O)C1(S(=O)(=O)c2ccc(Cl)cc2)CCN(Cc2ccccc2)CC1 | – | 20.6 µM (active)
45 | NC(CSC(c1ccccc1)(c1ccccc1)c1ccc(-c2ccccc2)cc1)C(=O)O (stereo unspecified) | -3.77% (inactive) | –
46 | CC(C)(O)C1=C[N+](=O)CC=C1 | -2.53% (inactive) | –
47 | CN[C@H]1C[C@H]2c3cc(Oc4ccccc4C)ccc3CCN2C(=O)[C@H]1[C@H](C)O | 27.8% (inactive) | –
48 | COc1ccc(/C(N)=N/OC(=O)Cc2ccccc2)cc1 | 19% (inactive) | –
49 | Nc1ncnc2c1ncn2[C@@H]1O[C@H](C(=O)N2CCSC2)[C@@H](O)[C@H]1O | 14.4% (inactive) | –
50 | CC1(C)Cc2c(C#N)c(SCc3nc4ccccc4[nH]3)nc(N3CCOCC3)c2CO1 | – | 9.2 µM (active)
51 | C=CCNc1ncnc2ccc(Br)cc12 | – | 20.6 µM (active)
52 | CC1(C(=O)NS(=O)(=O)c2ccc(C#N)cc2)CCN1C(=O)CC1CCCC1 (stereo unspecified) | 1.86% (inactive) | –
53 | CCCSc1nc2sc3c(c2c(=O)n1-c1cccc(Br)c1)CC(C)(C)OC3 | -22.2% (inactive) | –
54 | CC(=O)Nc1ccc(N2CCOCC2)c(C(=O)Nc2cccc(C)c2)c1 | -4.2% (inactive) | –
55 | CSc1nc(N(C)NC(=O)c2cccc(C)c2)c2ccccc2n1 | – | 0.206 µM (active)
56 | C/C(COc1ccccc1)=N\NC(=O)c1nnn(-c2nonc2N)c1-c1ccc(C)cc1 | 17.6% (inactive) | –
57 | Brc1ccc2ncnc(NCc3cccnc3)c2c1 | 3.72% (inactive) | –
58 | CCN(c1ccccc1)S(=O)(=O)c1ccc(N)cc1 | 1.93% (inactive) | –
59 | O=C(NNC(=O)c1ccc(Cl)nc1)c1ccc(Br)cc1 | 12.1% (inactive) | –
60 | Cc1ccc2cccc([N+](=O)[O-])c2n1 | 8.04% (inactive) | –
61 | CCC(O)CNc1nc(-n2nc(C)cc2C)nc2sc3c(c12)CC(C)(C)OC3 (stereo unspecified) | – | 2.59 µM (active)
